Source: PubChem BioAssay (National Center for Advancing Translational Sciences (NCATS))
Many of the other results were omitted from the sample, so hits are more common in it than they were.
KDM5B inh: Primary screen for KDM5B Histone Demethylases FDH-coupled qHTS; Lysine-specific demethylase 5B (Homo sapiens), Q9UGL1; KDM5B demethylase, FDH-coupled NADH fluorescence (FDH is formaldehyde dehydrogenase); Potency, µM (titrated, usually from 57.7 µM), most hits filed as inhibitors; 220,000 compounds, 2.6% hits; active = well fitted inhibition curve with a large enough effect; note: nearly all actives have a fitted effect of over 70% in size
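qHTS format, multiple compound concentrations. Buffer 50 mM HEPES pH 7.5/0.01% Tween-20; 200 nM KDM5BΔAP final; 10 min compound preincubation; substrate-mix levels 12.5 µM peptide, 25 µM α-KG, 0.25 mM NAD⁺; 30 min RT; ΔRFU.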
Large screens that a line does not name were inactive.

CCC(CC)C(=O)Nc1cc(C)ccc1C	none
O=C(NCCN1CCOCC1)c1c(OCC2CC2)cc(=O)n2c1CCOCC2	none
O=C(NCC(c1cccs1)N1CCCCCC1)c1cc(=O)c2ccc(Br)cc2o1 (stereo not drawn)	none
C=CCn1c(N2CCN(c3cccc(Cl)c3)CC2)nc2c1c(=O)[nH]c(=O)n2C	none
COc1ccccc1Oc1ccc(NC(=O)Cn2ncc3ccc(OC)c(OC)c3c2=O)cc1	none
Cc1cn2nc(C(=O)Nc3ccccc3C)cc2c(N2CCSCC2)n1	KDM5B inh 35µM
O=C(c1ccccc1)N1Cc2[nH]cnc2C[C@H]1c1nc(-c2ccc(Cl)cc2)no1	none
O=C(c1ccc(F)c(F)c1)N1CCN(C(=O)c2nnn3c2COC(c2ccccc2)C3)CC1 (stereo not drawn)	none
CC1(CNc2ccccc2)COc2ccc(C(=O)NCc3cccnc3)cc2N1 (stereo not drawn)	none
COc1cccc(Nc2ncc(-c3cccnc3)c3c2OCC3)c1	KDM5B inh 31.6µM
Cc1nc(CC2CCN(C(=O)c3ccccc3)CC2)n[nH]1	none
Cc1ccc(C(=O)NCC2(c3ccccc3)CC2)cc1C	none
COC(=O)c1ccc(CNCc2ccco2)o1	none
CCNC(=O)N1Cc2[nH]cnc2C[C@H]1c1nc(-c2ccc(F)c(Cl)c2)no1	KDM5B inh 39.8µM
COC(=O)c1ccc(OC(=O)c2ccc3c(c2)NC(=O)CS3)c(OC)c1	none
CC(=O)Nc1ccc(C(=O)N2CCN(c3cc(-c4ccc(F)cc4)[nH]n3)CC2)cc1	none
Cc1ccc(NC(=O)CCNc2c(C)nc3cnccn23)c(F)c1	KDM5B inh 25.1µM
O=C(c1ccc2cc[nH]c2c1)N1CCN(S(=O)(=O)c2cccc3nonc23)CC1	none
